This is a sample that favours compounds with a hit; in the whole collection about 31% have one here.
CYP2C19 act = cytochrome P450 2C19 (human) activation | AID 1025 | recombinant CYP2C19, luciferin-H EGE luminescence; hits give high values; 0 = fully inhibited enzyme, 1 = untreated enzyme | activation factor at 5 µM | 96,000 tested, under 10 active | P33261;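 active = activation factor of at least 2 at 5 µM in the primary screen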;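 also: 0 = wells with 2.5 mM tranylcypromine and 1 = vehicle-only wells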
CYP2C9 inh = inhibitors of human CYP2C9; P11712; CYP2C9 Supersomes, luciferin-H conversion, luminescence; inhibition, % at 5 µM; hit rate 20% among 96,000; AID 777;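 active = blocking of liver enzyme CYP2C9 beyond about 50% at 5 µM, limit read from the data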
Target sequence (P11712 whole entry, looked up): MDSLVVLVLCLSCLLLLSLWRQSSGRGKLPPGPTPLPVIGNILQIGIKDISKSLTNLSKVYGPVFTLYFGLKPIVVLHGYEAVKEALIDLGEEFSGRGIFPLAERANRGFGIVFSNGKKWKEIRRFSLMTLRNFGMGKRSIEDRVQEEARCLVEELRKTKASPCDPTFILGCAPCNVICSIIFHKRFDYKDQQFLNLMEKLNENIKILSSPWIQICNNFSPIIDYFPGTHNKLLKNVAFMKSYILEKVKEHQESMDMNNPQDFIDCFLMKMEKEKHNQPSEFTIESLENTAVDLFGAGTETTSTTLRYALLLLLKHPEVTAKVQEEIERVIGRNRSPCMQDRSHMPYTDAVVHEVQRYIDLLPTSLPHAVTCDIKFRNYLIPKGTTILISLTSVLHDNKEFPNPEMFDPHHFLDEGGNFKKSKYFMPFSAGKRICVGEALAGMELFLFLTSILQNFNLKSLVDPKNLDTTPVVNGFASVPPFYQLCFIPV
CYP2C9 act = increases human cytochrome P450 2C9 activity | AID 1024 | hit rate 1.4% among 96,000 | recombinant CYP2C9, luciferin-H conversion, luminescence; hits give high values; factor 1 = untreated enzyme, 0 = blocked | activation factor at 5 µM;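 active = activation factor of 2 or more for CYP2C9 at a 5 µM dose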;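 also: 0 = sulfaphenazole-blocked wells and 1 = vehicle-only wells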
CYP2C19 inhib = blocks human cytochrome P450 2C19; CYP2C19 Supersomes, luciferin-H EGE luminescence, 30 min; inhibition, % at 5 µM; AID 778; hit rate 21% among 96,000; P33261;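 active = CYP2C19 inhibition above a set limit at 5 µM in the primary screen, cut at about 50% in these data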;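 also: plate controls were negative control wells for no effect and 2.5 mM tranylcypromine positive control for full effect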
An asterisk follows results filed as active.

For C[C@H](N)c1nnc(SCc2c(Cl)cccc2Cl)o1 the results were CYP2C19 act 0, CYP2C9 inh 58*, CYP2C9 act 0.4 and CYP2C19 inhib 99*.
O=C(Cn1cnc2ccccc2c1=O)NCC(=O)N1CCN(c2ccccn2)CC1 was read as CYP2C19 act 1, CYP2C9 inh -11, CYP2C9 act 1.1 and CYP2C19 inhib -4.
`CC(Sc1nc(-c2ccccc2)cc(C(F)(F)F)n1)C(=O)N1CCCCC1` (stereo not given) gave CYP2C19 act 0.5, CYP2C9 inh 58*, CYP2C9 act 0.4 and CYP2C19 inhib 47.
CCOc1ccccc1NC(=O)CCN1CCN(S(=O)(=O)c2ccc(Br)cc2)CC1 was read as CYP2C19 act 0.4, CYP2C9 inh 36, CYP2C9 act 0.6 and CYP2C19 inhib 63*.
Screening CCc1ccc(C2N(c3ccc(OC)cc3)C(=O)C3CCCN32)cc1 (stereo not given) returned CYP2C19 act 0.7, CYP2C9 inh 76*, CYP2C9 act 0.2 and CYP2C19 inhib 33.
Cc1cccc(NC(=O)Cn2c(=O)n(CCC(=O)NC3CCCC3)c(=O)c3ccccc32)c1 was read as CYP2C19 act 0.8, CYP2C9 inh 18, CYP2C9 act 0.8 and CYP2C19 inhib 17.
COC(=O)c1sc2ccccc2c1-n1cccc1C(=O)C(=O)Nc1ccccc1 was read as CYP2C19 act 0.8, CYP2C9 inh 100*, CYP2C9 act 0 and CYP2C19 inhib 24.
Cc1ccc(C(=O)CC(=O)c2cccc(F)c2)c(O)c1 was read as CYP2C19 act 0, CYP2C9 inh 72*, CYP2C9 act 0.3 and CYP2C19 inhib 95*.
Screening Cc1c(N2C(=O)/C(=C\c3cccc4ccccc34)SC2=S)c(=O)n(-c2ccccc2)n1C returned CYP2C19 act 0.3, CYP2C9 inh 25, CYP2C9 act 0.8 and CYP2C19 inhib 71*.
`COc1ccc(-n2c(C)cc(C(=O)COc3ccc(-n4cnnn4)cc3)c2C)cc1` gave CYP2C19 act 1.1, CYP2C9 inh 6, CYP2C9 act 0.9 and CYP2C19 inhib -9.
For CCOC(=O)c1cc2c(ccn2-c2ccc(F)cc2)n1CC(=O)N1CCN(C(=O)c2ccco2)CC1 the results were CYP2C19 act 1, CYP2C9 inh 17, CYP2C9 act 0.8 and CYP2C19 inhib -1.
O=C(Nc1nc2ccccc2s1)C1CC(=O)N(c2ccc(Br)cc2)C1 (stereo not given) was read as CYP2C19 act 1, CYP2C9 inh 46, CYP2C9 act 0.5 and CYP2C19 inhib 0.
Screening CCOC(=O)CSc1nc2cc(C(=O)N3CCC(C(N)=O)CC3)ccc2c(=O)n1-c1ccccc1 returned CYP2C19 act 0.7, CYP2C9 inh 59*, CYP2C9 act 0.4 and CYP2C19 inhib 26.
CCCOc1ccc(C(C(=O)OCCN(CC)CC)c2ccccc2)cc1 (stereo not given) was read as CYP2C19 act 1, CYP2C9 inh 11, CYP2C9 act 0.9 and CYP2C19 inhib 0.
C=CCN1C(=O)CN=C1Nc1cc(C)ccc1C was read as CYP2C19 act 0.9, CYP2C9 inh 9, CYP2C9 act 0.9 and CYP2C19 inhib 15.
For CCc1ccc(N2CC(C(=O)Nc3ccc(C)c(S(=O)(=O)N4CCOCC4)c3)CC2=O)cc1 (stereo not given) the results were CYP2C19 act 0.1, CYP2C9 inh 100*, CYP2C9 act 0 and CYP2C19 inhib 90*.
`O=c1c2c3nc4ccccc4nc3n(/N=C/c3ccco3)c2ncn1CCC1=CCCCC1` gave CYP2C19 act 0.5, CYP2C9 inh 58*, CYP2C9 act 0.4 and CYP2C19 inhib 55*.
`O=C(Oc1ccc2c(=O)c(Oc3ccc4ccccc4c3)coc2c1)c1ccco1` gave CYP2C19 act 0.8, CYP2C9 inh -54, CYP2C9 act 1.5 and CYP2C19 inhib 24.
CCc1ccc2[nH]c(=O)c(CN(Cc3ccco3)S(=O)(=O)c3ccc4c(c3)OCCO4)cc2c1 was read as CYP2C19 act 1.1, CYP2C9 inh -10, CYP2C9 act 1.1 and CYP2C19 inhib -7.
For Cn1c(SCC(=O)Nc2ccc3c(c2)OCCO3)nnc1-c1ccco1 the results were CYP2C19 act 0.5, CYP2C9 inh 63*, CYP2C9 act 0.4 and CYP2C19 inhib 52*.
`Cc1cc(NS(=O)(=O)c2ccccc2)n(-c2ccccc2)n1` gave CYP2C19 act 1, CYP2C9 inh 86*, CYP2C9 act 0.1 and CYP2C19 inhib 4.
`O=C(N1CCOCC1)N(CCN1CCOCC1)Cc1cccc(Cl)c1` gave CYP2C19 act 1, CYP2C9 inh -7, CYP2C9 act 1.1 and CYP2C19 inhib -1.
Cc1oc(-c2ccc(Cl)cc2)nc1CN1CCCC(C(=O)N2CCN(C(=O)c3ccco3)CC2)C1 (stereo not given) was read as CYP2C19 act 0.4, CYP2C9 inh 52*, CYP2C9 act 0.5 and CYP2C19 inhib 55*.
Screening Clc1ccc(OCc2nn3c(-c4ccncc4)nnc3s2)cc1 returned CYP2C19 act 0.1, CYP2C9 inh 69*, CYP2C9 act 0.3 and CYP2C19 inhib 92*.
Screening Cc1ccc(-c2nn(CC(=O)NCC3CCCO3)c(=O)c3ccccc23)cc1 (stereo not given) returned CYP2C19 act 0.9, CYP2C9 inh 16, CYP2C9 act 0.8 and CYP2C19 inhib 8.
`COC(=O)C1=C(C)N(C)C(=O)NC1c1cc(Cl)cc(Cl)c1OC` (stereo not given) gave CYP2C19 act 0.6, CYP2C9 inh 31, CYP2C9 act 0.7 and CYP2C19 inhib 40.
`O=S(=O)(Nc1ccc(S(=O)(=O)N2CCCCC2)cc1)c1ccc(Br)s1` gave CYP2C19 act 0.8, CYP2C9 inh 96*, CYP2C9 act 0 and CYP2C19 inhib 18.
`Cc1cc(C)c(OC2(c3ccccc3)OC(=O)c3ccccc32)c(C)c1` (stereo not given) gave CYP2C19 act 0.5, CYP2C9 inh 55*, CYP2C9 act 0.5 and CYP2C19 inhib 54*.
`COc1ccc(-n2c(C)c(C(C)=O)c3cc(O)ccc32)cc1` gave CYP2C19 act 0.1, CYP2C9 inh 61*, CYP2C9 act 0.4 and CYP2C19 inhib 90*.
CCSc1nnc(NC(=O)CSc2nc3c(c(=O)n2C)SC(C)C3)s1 (stereo not given) was read as CYP2C19 act 0.7, CYP2C9 inh 62*, CYP2C9 act 0.4 and CYP2C19 inhib 34.
`COc1cccc(C2=NOC(C(=O)NC3CCCCC3)C2)c1` (stereo not given) gave CYP2C19 act 0.9, CYP2C9 inh -190, CYP2C9 act 2.9* and CYP2C19 inhib 10.
Screening Cc1ccc(/C=N/N2CCN(Cc3cccc4ccccc34)CC2)o1 returned CYP2C19 act 0.9, CYP2C9 inh -33, CYP2C9 act 1.3 and CYP2C19 inhib 12.
For Cc1cc(C)cc(-n2nnnc2SCC(=O)Nc2cccc(NC(=O)c3ccco3)c2)c1 the results were CYP2C19 act 0.6, CYP2C9 inh 34, CYP2C9 act 0.7 and CYP2C19 inhib 36.
For Cn1c(=O)oc2cc(S(=O)(=O)NCCc3ccccc3)ccc21 the results were CYP2C19 act 0.2, CYP2C9 inh -36, CYP2C9 act 1.4 and CYP2C19 inhib 80*.
`CC(C)CCC1CC(CSC(=N)N)OC1=O` (stereo not given) gave CYP2C19 act 1, CYP2C9 inh -17, CYP2C9 act 1.2 and CYP2C19 inhib 1.
For CCC(=O)N1CCN(c2ccc(NC(=O)c3cc4ccccc4o3)cc2Cl)CC1 the results were CYP2C19 act 0.6, CYP2C9 inh 50*, CYP2C9 act 0.5 and CYP2C19 inhib 36.
`CCSc1nc(O)c(Cc2ccccc2)c(=O)[nH]1` gave CYP2C19 act 1, CYP2C9 inh -28, CYP2C9 act 1.3 and CYP2C19 inhib 2.
`CCCCCNC1=CC(=O)CC(c2ccccc2)C1` (stereo not given) gave CYP2C19 act 0.6, CYP2C9 inh 10, CYP2C9 act 0.9 and CYP2C19 inhib 40.

High-throughput results: PubChem, Sanford-Burnham Center for Chemical Genomics
